The values below come from PubChem BioAssay.

Tested on in the first experiment: not listed separately
Put plainly: hepatitis C replication reporter changes, two-sided – Huh7 cells, luciferase reporter, HCV replication inhibitor project, primary screen (AID 1109).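 Note: huh7 hepatoma cells harbouring a luciferase neomycin HCV replicon reporter; luciferase luminescence as measure of HCV replicon replication; test concentration not given here.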 The settings on record: Huh7 HCV replicon luciferase reporter, 48 h; higher = more signal. A general note: In a reporter assay the amount or activity of a reporter protein is the signal.
In turn, `COC(OC)[C@@H](C)[C@H](OC)[C@@H](C)[C@H](OC)c1ccccc1` showed a z-score of 0.928.

`C=CC[C@@H]1C=C[C@H](ON=C(C)CCN2CCCCc3nc(C)c(C)cc32)[C@@H](CO)O1` yielded a z-score of -0.197.

Regarding `CC(C)=CCCC(C)=CCON=C1C[C@@H](O)[C@@H](O)[C@@H]2[C@@H]3C(=O)N(Cc4ccc5c(c4)OCO5)C(=O)[C@@H]3CC[C@H]12`, the z-score was -1.45.

Compound `COc1cccc([C@H]2Oc3ccc(OC)cc3C(=NOCC[C@@H]3C=C[C@H](OC(C)=O)[C@@H](COC(C)=O)O3)[C@@H]2O)c1` gave a z-score of -0.544.

`COC(=O)[C@H](C)NC(=O)CCC1CC(OC(=O)NCc2ccc3c(c2)OCO3)CC2(CCCC(COC(=O)NCCC(C)C)O2)O1` (stereo partly drawn) returned a z-score of -0.166.

Turning to `O=C1[C@H]2CCn3c(=O)n(-c4ccccc4)c(=O)n3[C@H]2[C@H](O)[C@@H]2O[C@H]12`, the z-score is -0.687.

Compound `C[C@]12CCC3c4ccc(OCC5CO5)cc4CCC3C1CC[C@@H]2O` (stereo partly drawn) yielded a z-score of -2.71.

`CCN1C(=O)[C@H]2[C@H]3[C@H](O)[C@H](O)CC(=NNC(=O)OCc4ccccc4)[C@H]3CC[C@H]2C1=O` had a z-score of -0.0788.

Compound `CCN1C(=O)[C@H]2[C@H]3[C@H](O)[C@H](O)CC(=NOCC=C(C)CCC=C(C)C)[C@@H]3CC[C@H]2C1=O` gave a z-score of -0.44.

As for `CCOC(=O)[C@H](Cc1ccccc1)NC(=O)CCC1CC(OC(=O)NCc2cccc3ccccc23)CC2(CCCC(COC(=O)NCCc3ccccc3OC)O2)O1` (stereo partly drawn), the z-score was -1.06.

Regarding `CON=C1c2cc(OC)ccc2O[C@H](c2cccc(OC)c2)[C@H]1O`, the z-score came to 7.91.

`CCOC(=O)[C@H](CC(C)C)NC(=O)CCC1CC(OC(=O)NCc2ccc3c(c2)OCO3)CC2(CCCC(COC(=O)NCCC(C)C)O2)O1` (stereo partly drawn): the z-score was determined as 0.752.

The target of the next experiment is Left-right determination factor 2 (Homo sapiens) (UniProt O00292). The experiment can be described thus: small molecules binding LEFTY2 protein – biochemical, small-molecule microarray, 635 nm fluorescence scan, primary screen (AID 1110). To be noted: higher = more signal.
Left-right determination factor 2 (Homo sapiens), sequence (O00292 whole entry, looked up): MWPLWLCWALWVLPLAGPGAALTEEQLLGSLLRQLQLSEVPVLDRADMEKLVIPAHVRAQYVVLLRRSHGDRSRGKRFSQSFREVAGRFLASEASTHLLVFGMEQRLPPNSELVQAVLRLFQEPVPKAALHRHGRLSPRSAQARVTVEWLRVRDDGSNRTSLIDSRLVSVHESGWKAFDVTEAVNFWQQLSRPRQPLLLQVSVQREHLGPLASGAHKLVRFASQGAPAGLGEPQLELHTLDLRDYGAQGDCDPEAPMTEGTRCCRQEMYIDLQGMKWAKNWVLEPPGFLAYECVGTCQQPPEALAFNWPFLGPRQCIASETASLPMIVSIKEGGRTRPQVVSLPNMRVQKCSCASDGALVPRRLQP
For the compound `CCOC(=O)[C@H](Cc1ccccc1)NC(=O)CCC1CC(OC(=O)NCc2cccc3ccccc23)CC2(CCCC(COC(=O)NCc3ccc4c(c3)OCO4)O2)O1` (stereo partly drawn), the composite z-score was 0.284.

Consider `COc1cccc([C@H]2Oc3ccc(OC)cc3C(=NO[C@@H](C)c3cc(-c4c(C)cc(C)cc4C)no3)[C@@H]2O)c1`, for which the composite z-score is -2.35.

As for `CC(=O)OC[C@H]1O[C@H](C#CCCc2ccccc2)C=C[C@@H]1OC(C)=O`, the composite z-score came out at 0.751.

Regarding `CC(C)=NO[C@@H](C)c1cn([C@H](CO)Cc2ccccc2)nn1`, the composite z-score amounted to 0.802.

As for `COC(=O)C(C(=O)OC)C1CCCC(=O)C1` (stereo not drawn), the composite z-score was 0.576.

In the case of `COC(=O)CC=C[C@@H](C)[C@@H](C=NOC[C@@H](C)[C@H](OCc1ccccc1)C(C)C)OC`, the composite z-score came to 0.364.

`COc1ccc(O[C@H]2C=C[C@@H](c3ccccc3)O[C@@H]2COC(=O)NCc2cccc3ccccc23)cc1` displayed a composite z-score of -0.0808.

In the case of `CC(C)CON=C1C[C@@H](O)[C@@H](O)[C@@H]2[C@@H]3C(=O)N(C(C)(C)C)C(=O)[C@@H]3CC[C@@H]12`, the composite z-score turned out to be 1.1.

For the compound `CON=C(C)CCN1CCCCc2nc(C)c(C)cc21`, the composite z-score worked out at 0.679.

`O=C1[C@H]2[C@H]3[C@H](O)[C@H](O)CC(=NO[C@@H]4O[C@H](CO)[C@@H](O)[C@H](O)[C@H]4O)[C@@H]3CC[C@H]2C(=O)N1C[C@@H]1CCCO1` showed a composite z-score of 0.495.

For the compound `CCN1C(=O)[C@H]2[C@@H]3C(=CC[C@H]2C1=O)C(=O)[C@H]1O[C@H]1[C@H]3O`, the composite z-score was 0.705.

`CC=CC1=C(CO)[C@H](O)[C@H]2O[C@H]2[C@@H]1O` returned a composite z-score of 1.06.

For the compound `CC(=O)OC[C@H]1O[C@H](CC=NOC[C@@H](O)[C@H]2O[C@@H]3OC(C)(C)O[C@@H]3[C@H]2O)C=C[C@@H]1OC(C)=O`, the composite z-score came out at 0.439.

Consider `CO[C@H]1COC(=O)CC=C[C@H](C)[C@H](OC)COC(=O)[C@@H](C)NC(=O)CC=C[C@@H]1C`, for which the composite z-score is 0.953.

`C#CCCCON=C1C[C@@H](O)[C@@H](O)[C@@H]2[C@@H]3C(=O)N([C@@H](C)c4ccccc4)C(=O)[C@@H]3CC[C@@H]12` displayed a composite z-score of 0.201.

Consider `C=CC[C@@H]1C=C[C@H](ON=C(C)CCN2CCCc3nc(C)c(C)cc32)[C@@H](CO)O1`, for which the composite z-score turned out to be 1.14.

Consider `CCOC(=O)[C@H](CC(C)C)NC(=O)CCC1CC(OC(=O)NCCc2ccc(F)cc2)CC2(CCCC(COC(=O)NCCOC)O2)O1` (stereo partly drawn), for which the composite z-score came out at 1.12.

For `CC(CCC(=O)OC[C@H]1O[C@H](C#Cc2ccccc2)C=C[C@@H]1Oc1ccc(C)cc1)=NOC[C@@H](C)[C@H](OCc1ccccc1)C(C)C`, the composite z-score was -0.502.

On to `COc1ccc(O[C@H]2C=C[C@@H](c3ccccc3)O[C@@H]2CO)cc1`, for which the composite z-score was determined as 0.213.

As to `CCOC(=O)CCN1C(=O)[C@H]2[C@H]3[C@H](O)[C@H](O)CC(=NOCC(C)C)[C@@H]3CC[C@H]2C1=O`, the composite z-score was 1.01.

Regarding `CO[C@H]1COC(=O)[C@H](CCSC)NC(=O)CC=C[C@@H](C)[C@H](OC)COC(=O)[C@@H](OCc2ccccc2)C=C[C@@H]1C`, the composite z-score came out at 0.753.

As for `CC(CCC(=O)OC[C@H]1O[C@H](C#Cc2ccccc2)C=C[C@@H]1Oc1ccc(C)cc1)=NO[C@@H](C)c1cc(-c2c(C)cc(C)cc2C)no1`, the composite z-score was -0.547.

In turn, `CC(C)[C@@H](OCc1ccccc1)[C@H](C)C=NO[C@H](C)c1cn([C@@H]2COC[C@H]2O)nn1` returned a composite z-score of 0.542.

Regarding `CCOC(=O)CCN1C(=O)[C@H]2[C@H]3[C@H](O)[C@H](O)CC(=O)[C@@H]3CC[C@H]2C1=O`, the composite z-score amounted to 0.657.

With `COC(OC)[C@@H](C)[C@H](OC)[C@@H](C)[C@H](OC)c1ccccc1`, the composite z-score was 0.4.

Compound `C=CC[C@@H]1C=C[C@H](ON=C(C)CCN2CCCCc3nc(C)c(C)cc32)[C@@H](CO)O1` registered a composite z-score of 1.25.

On to `CC(C)=CCCC(C)=CCON=C1C[C@@H](O)[C@@H](O)[C@@H]2[C@@H]3C(=O)N(Cc4ccc5c(c4)OCO5)C(=O)[C@@H]3CC[C@H]12`, for which the composite z-score was found to be 0.546.

In the case of `COc1cccc([C@H]2Oc3ccc(OC)cc3C(=NOCC[C@@H]3C=C[C@H](OC(C)=O)[C@@H](COC(C)=O)O3)[C@@H]2O)c1`, the composite z-score was 0.492.

Consider `COC(=O)[C@H](C)NC(=O)CCC1CC(OC(=O)NCc2ccc3c(c2)OCO3)CC2(CCCC(COC(=O)NCCC(C)C)O2)O1` (stereo partly drawn), for which the composite z-score was found to be 0.694.

Consider `O=C1[C@H]2CCn3c(=O)n(-c4ccccc4)c(=O)n3[C@H]2[C@H](O)[C@@H]2O[C@H]12`, for which the composite z-score stood at 0.33.

With `C[C@]12CCC3c4ccc(OCC5CO5)cc4CCC3C1CC[C@@H]2O` (stereo partly drawn), the composite z-score was found to be 0.242.

For `CCN1C(=O)[C@H]2[C@H]3[C@H](O)[C@H](O)CC(=NNC(=O)OCc4ccccc4)[C@H]3CC[C@H]2C1=O`, the composite z-score was found to be 0.227.

`CCN1C(=O)[C@H]2[C@H]3[C@H](O)[C@H](O)CC(=NOCC=C(C)CCC=C(C)C)[C@@H]3CC[C@H]2C1=O`: the composite z-score is 1.29.

`CCOC(=O)[C@H](Cc1ccccc1)NC(=O)CCC1CC(OC(=O)NCc2cccc3ccccc23)CC2(CCCC(COC(=O)NCCc3ccccc3OC)O2)O1` (stereo partly drawn): the composite z-score stood at 0.584.

With `CON=C1c2cc(OC)ccc2O[C@H](c2cccc(OC)c2)[C@H]1O`, the composite z-score was 0.601.

In turn, `CCOC(=O)[C@H](CC(C)C)NC(=O)CCC1CC(OC(=O)NCc2ccc3c(c2)OCO3)CC2(CCCC(COC(=O)NCCC(C)C)O2)O1` (stereo partly drawn) yielded a composite z-score of 0.0162.
